From PubChem BioAssay come the findings set out here.

Experiment [1] is described as follows: growth inhibition of DIPG glioma cells, dose response, cell-based, SU-DIPG-XVII, MIPE5.0, CellTiter-Glo, qHTS (AID 1347060; cut-off not given, nearly all actives have AC50 up to about 26 µM;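 for AC50: cells exposed to compound for 48 hours before viability readout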). The following applies: SU-DIPG-XVII viability, CellTiter-Glo ATP luminescence.
Experiment [2] is described as follows: growth inhibition of DIPG glioma cells, dose response, cell-based, JHH-DIPG-1, MIPE4.0, CellTiter-Glo, qHTS (AID 1347062; cut-off not given, nearly all actives have AC50 up to about 27 µM;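 for AC50: cells exposed to compound for two days before readout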). The following applies: JHH-DIPG-1 viability, CellTiter-Glo ATP luminescence.
Experiment [3] can be described thus: growth inhibition of DIPG glioma cells, dose response, cell-based, SU-DIPG-XIII, MIPE5.0, CellTiter-Glo, qHTS (AID 1347064; cut-off not given, nearly all actives have AC50 up to about 23 µM;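 for AC50: cells exposed to compound for 48 hours before the viability read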). The conditions noted are these: SU-DIPG-XIII viability, CellTiter-Glo ATP luminescence.
A short description of experiment [4]: SU-DIPG-XXV glioma cell viability, MIPE5.0 library, qHTS (AID 1347068; cut-off not given, nearly all actives have IC50 up to about 30 µM;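 for IC50: cells exposed to compound for 48 hours before viability readout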).
A short description of experiment [5]: viability loss in pontine glioma line – cell-based, SU-DIPG-XXV, MIPE5.0, CellTiter-Glo, qHTS, dose response (AID 1347065; cut-off not given, nearly all actives have AC50 up to about 26 µM;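 note: cells exposed to compound for 48 hours before ATP readout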). The conditions noted are these: CellTiter-Glo ATP luminescence.
The nature of experiment [6]: JHH-DIPG-1 glioma cell viability, MIPE5.0 library, CellTiter-Glo luminescence, qHTS (AID 1347067; cut-off not given, nearly all actives have AC50 up to about 26 µM;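 note: cells exposed to compound for 48 hours before readout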). The following applies: JHH-DIPG-1 glioma viability, CellTiter-Glo ATP luminescence.
The nature of experiment [7]: SU-DIPG-VI glioma cell viability, MIPE4.0 library, CellTiter-Glo luminescence, qHTS (AID 1347066; cut-off not given, nearly all actives have AC50 up to about 30 µM;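 note: cells exposed to compound for 48 hours before readout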). The following applies: CellTiter-Glo ATP luminescence.
Experiment [8] is described as follows: modifiers of HSF1 nuclear foci, imaging, Selleck Cancer Library (AID 1347162; in the data active = plate-normalised HSF1 focus index below about 0.46). The following applies: human cells, at 10 µM; SSMD: measured here: HSF1 foci SSMD mean; cell count: measured here: cell number; plate-normalised HSF1 focus index: stronger effect = lower value.
A short description of experiment [9]: ovarian cancer cell viability with rucaparib, profiling panel, oncology-focused library, rucaparib conditional (AID 1508598). The conditions noted are these: patient-derived ovarian cancer cells, CellTiter-Glo viability, 144 h, stronger effect = lower value.

Records with an inconclusive call do not appear. Active and inactive are the calls of the source.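 Rule for the calls, unless noted: active = normalized viability below 100% at a tested concentration; inactive = the rest.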

With `C[C@@H]1CN(Cc2ccc(F)cc2)[C@@H](C)CN1C(=O)c1cc2c(C(=O)C(=O)N(C)C)cn(C)c2cc1Cl`, the outcome in experiment [1], in experiment [2], in [3] and in [4] was inactive.

Regarding `COc1ccc(/C=C\c2cc(OC)c(OC)c(OC)c2)cc1NC(=O)[C@H](N)CO`, the AC50 in experiment [1] is 83.3 nM (active); in experiment [2] it was 20.9 nM (active); in experiment [3] it was 590 nM (active); in experiment [5] it was 148 nM (active); in experiment [6], 235 nM (active). Besides, the IC50 in experiment [4] is 332 nM (active).

Consider `CCC(C)SSc1ncc[nH]1` (stereo not drawn), for which the half-maximal activity concentration (AC50) in experiment [1] is 14800 nM (active); in experiment [2], 23500 nM (active); in experiment [5] it was 11800 nM (active); in [7], 26400 nM (active).

As for `CC[C@]12C=CCN3CC[C@@]4(c5cc([C@@]6(C(=O)OC)C[C@H]7C[C@@H](C(C)(F)F)CN(Cc8c6[nH]c6ccccc86)C7)c(OC)cc5N(C)[C@H]4[C@@](O)(C(=O)OC)[C@@H]1OC(C)=O)[C@@H]32`, the AC50 was 78.3 nM (active) in experiment [1]; 469 nM (active) in experiment [2]; 1750 nM (active) in experiment [3]; 111 nM (active) in experiment [5]; 8330 nM (active) in [7]; 312 nM (active) in experiment [6]. For the same compound, the 50% inhibitory concentration (IC50) in experiment [4] is 350 nM (active).

For `CC[C@@H]1C(=O)N(C)c2cnc(Nc3ccc(C(=O)NC4CCN(C)CC4)cc3OC)nc2N1C1CCCC1`, the concentration at half-maximal activity (AC50) in experiment [1] is 66.1 nM (active); in [2] it was 8330 nM (active); in experiment [3], 1480 nM (active); in [5], 37.2 nM (active); in experiment [7], 20900 nM (active). In addition, the SSMD in [8] was found to be 4.3. The cell count in [8] came out at 7240. Besides, the plate-normalised HSF1 focus index in experiment [8] was 1.16 (inactive). In addition, the viability is 116% (inactive) in experiment [9] (at 0.000305 µM, OCI-C5x cells, with rucaparib 10 µM, 100% = cells with rucaparib alone); 133% (inactive) in [9] (at 0.000305 µM, OCI-C5x cells, without rucaparib); 89.2% (active) in [9] (at 0.000305 µM, OCI-P5x cells, with rucaparib 20 µM, 100% = cells with rucaparib alone); 77.1% (active) in [9] (at 0.000305 µM, OCI-P5x cells, without rucaparib); 126% (inactive) in experiment [9] (at 0.00122 µM, OCI-C5x cells, with rucaparib 10 µM, 100% = cells with rucaparib alone); 124% (inactive) in experiment [9] (at 0.00122 µM, OCI-C5x cells, without rucaparib). Moreover, the viability was 89.5% (active) in experiment [9] (at 0.00122 µM, OCI-P5x cells, with rucaparib 20 µM, 100% = cells with rucaparib alone); 50.9% (active) in experiment [9] (at 0.00122 µM, OCI-P5x cells, without rucaparib); 51.4% (active) in experiment [9] (at 0.00488 µM, OCI-C5x cells, with rucaparib 10 µM, 100% = cells with rucaparib alone); 47.2% (active) in experiment [9] (at 0.00488 µM, OCI-C5x cells, without rucaparib); 74.9% (active) in experiment [9] (at 0.00488 µM, OCI-P5x cells, with rucaparib 20 µM, 100% = cells with rucaparib alone); 17% (active) in experiment [9] (at 0.00488 µM, OCI-P5x cells, without rucaparib). Besides, the viability in [9] (at 0.0195 µM, OCI-C5x cells, with rucaparib 10 µM, 100% = cells with rucaparib alone) was 40.7% (active); in experiment [9] (at 0.0195 µM, OCI-C5x cells, without rucaparib), 37.1% (active); in [9] (at 0.0195 µM, OCI-P5x cells, with rucaparib 20 µM, 100% = cells with rucaparib alone), 71.7% (active); in experiment [9] (at 0.0195 µM, OCI-P5x cells, without rucaparib) it was 18.2% (active); in experiment [9] (at 0.0781 µM, OCI-C5x cells, with rucaparib 10 µM, 100% = cells with rucaparib alone), 38.3% (active); in experiment [9] (at 0.0781 µM, OCI-C5x cells, without rucaparib) it was 30.4% (active). For the same compound, the viability in experiment [9] (at 0.0781 µM, OCI-P5x cells, with rucaparib 20 µM, 100% = cells with rucaparib alone) is 66.7% (active); in experiment [9] (at 0.0781 µM, OCI-P5x cells, without rucaparib), 16.5% (active); in experiment [9] (at 0.313 µM, OCI-C5x cells, with rucaparib 10 µM, 100% = cells with rucaparib alone) it was 32.5% (active); in experiment [9] (at 0.313 µM, OCI-C5x cells, without rucaparib), 30.3% (active); in [9] (at 0.313 µM, OCI-P5x cells, with rucaparib 20 µM, 100% = cells with rucaparib alone), 48.5% (active); in experiment [9] (at 0.313 µM, OCI-P5x cells, without rucaparib), 15.8% (active). The viability was 15.9% (active) in experiment [9] (at 1.25 µM, OCI-C5x cells, with rucaparib 10 µM, 100% = cells with rucaparib alone); 18.2% (active) in [9] (at 1.25 µM, OCI-C5x cells, without rucaparib); 43% (active) in experiment [9] (at 1.25 µM, OCI-P5x cells, with rucaparib 20 µM, 100% = cells with rucaparib alone); 15.1% (active) in experiment [9] (at 1.25 µM, OCI-P5x cells, without rucaparib); 18% (active) in experiment [9] (at 5 µM, OCI-C5x cells, with rucaparib 10 µM, 100% = cells with rucaparib alone); 21.9% (active) in experiment [9] (at 5 µM, OCI-C5x cells, without rucaparib). In addition, the viability was 34.3% (active) in experiment [9] (at 5 µM, OCI-P5x cells, with rucaparib 20 µM, 100% = cells with rucaparib alone) and 15.2% (active) in experiment [9] (at 5 µM, OCI-P5x cells, without rucaparib).

Take `COc1cc2c(cc1OC)CC(=O)N(CCCN(C)C[C@H]1Cc3cc(OC)c(OC)cc31)CC2`: the outcome in experiment [1], in experiment [2], in experiment [3], in experiment [5], in experiment [7] and in [6] was inactive. Further, the outcome in experiment [4] was inactive.
